The record followed here is the supplement of paper PMC12045047.

Unmarked numbers belong to inactive results.

The test system of the first assay is primary human airway basal cells (HBEC, luciferase-transduced). Briefly: proliferation (luciferase bioluminescence) Z score relative to plate mean; higher = more proliferation / more cells, active = 1.96 or more. The conditions noted are these: donor: 1; 0.5 µM; library: ENZO Libraries; 4 days. The method, then:
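Primary human bronchial epithelial (airway basal) cells from two donors, lentivirally transduced with pHIV-Luc-ZsGreen, were seeded at 2000 cells/well in 384-well plates in FAD medium with ENZO or Prestwick library compounds and cultured for 4 days. Luciferin was then added and bioluminescence was read as a measure of cell number. Relative light units were converted to Z scores against the plate, and the mean of triplicate wells is reported.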
As for `O=c1cc(-c2ccc(O)cc2)oc2cc(O)cc(O)c12` [Apigenin], the proliferation is 0.308.
The same measure, in the same setting: in the case of `O=c1oc(Cl)c(Cl)c2ccccc12` [34-Dichloroisocoumarin] it was 0.257.
In the case of `CNC(=O)[C@H](Cc1c[nH]c2ccccc12)NC(=O)[C@@H](CC(=O)NO)CC(C)C`, the proliferation is -0.298.
With `COc1cccc(-c2cc(=O)c3ccccc3o2)c1N`, the proliferation is 2.9 (active).
Turning to `NCCCC[C@H](N[C@@H](CCc1ccccc1)C(=O)O)C(=O)N1CCC[C@H]1C(=O)O` [Lisinopril], the proliferation was -0.405.
Regarding `CCCC[C@@H](C=O)NC(=O)[C@H](CC(C)C)NC(=O)OCc1ccccc1` [Calpeptin], the proliferation is -0.319.
The same measure, in the same setting: the value for `CCCC(CCC)C(=O)O` [Valproic acid] was -0.00583.
Consider `O=C(O)c1ccnc(C(=O)O)c1` [24-Pyridinedicarboxylic Acid], for which the proliferation is 0.171.
With `C[C@H](CS)C(=O)N1CCC[C@H]1C(=O)O` [Captopril], the proliferation was -0.424.
Turning to `N#C/C(=C\c1ccc(O)c(O)c1)C(=O)Nc1ccccc1`, the proliferation is 0.183.
Take `NC(=O)c1cccnc1` [Nicotinamide]: the proliferation was 0.0934.
On the same count and under the same terms, in the case of `CC(C)n1cnc2c(NCc3ccccc3)nc(NCCO)nc21` [N9-isopropyl-olomoucine] it was -0.31; in that of `CCCCC[C@H](CC(=O)NO)C(=O)N[C@H](C(=O)N1CCC[C@H]1CO)C(C)C` [Actinonin], -0.508.
For the compound `C[S+]([O-])c1ccc(-c2nc(-c3ccc(F)cc3)c(-c3ccncc3)[nH]2)cc1` (stereo not given), the proliferation was 0.838.
Same read-out and setting: in the case of `COc1cc2ncc(-c3ccccc3)nc2cc1OC` it was 2.2 (active); in that of `CC(C(=O)Nc1cccc(/N=C/c2c(O)ccc3ccccc23)c1)c1ccccc1` (stereo not given) [Salermide], -0.719.
Still for that read-out and setting: in the case of `O=C(O)c1cc(N(Cc2ccccc2O)Cc2cc(O)ccc2O)ccc1O` [Lavendustin A] it was -0.351; in that of `O=C1CCc2c(ccc3ccccc23)O1` [Splitomicin], -0.477; in that of `CN(C)CCCn1cc(C2=C(c3c[nH]c4ccccc34)C(=O)NC2=O)c2ccccc21`, 2.64 (active).
For `CC(C)C(=O)SCCCCCCC(=O)Nc1nc(-c2ccccc2)cs1`, the proliferation is 0.111.

Staying with this assay, now noted: donor: 1; 5 µM; library: ENZO Libraries; 4 days.
For the compound `O=c1cc(-c2ccc(O)cc2)oc2cc(O)cc(O)c12` [Apigenin], the proliferation is 3.23 (active).
Turning to `O=c1oc(Cl)c(Cl)c2ccccc12` [34-Dichloroisocoumarin], the proliferation is 0.055.
For the compound `CNC(=O)[C@H](Cc1c[nH]c2ccccc12)NC(=O)[C@@H](CC(=O)NO)CC(C)C`, the proliferation is -0.522.
On the same count and under the same terms, the value for `COc1cccc(-c2cc(=O)c3ccccc3o2)c1N` was 2.39 (active).
In the case of `NCCCC[C@H](N[C@@H](CCc1ccccc1)C(=O)O)C(=O)N1CCC[C@H]1C(=O)O` [Lisinopril], the proliferation was 0.0284.
Regarding `CCCC[C@@H](C=O)NC(=O)[C@H](CC(C)C)NC(=O)OCc1ccccc1` [Calpeptin], the proliferation is 0.152.
For the compound `CCCC(CCC)C(=O)O` [Valproic acid], the proliferation was -0.171.
In the case of `O=C(O)c1ccnc(C(=O)O)c1` [24-Pyridinedicarboxylic Acid], the proliferation is -0.194.
In the case of `C[C@H](CS)C(=O)N1CCC[C@H]1C(=O)O` [Captopril], the proliferation was -0.0768.
With `N#C/C(=C\c1ccc(O)c(O)c1)C(=O)Nc1ccccc1`, the proliferation is 0.06.
Same read-out and setting: in the case of `NC(=O)c1cccnc1` [Nicotinamide] it was 0.119; in that of `CC(C)n1cnc2c(NCc3ccccc3)nc(NCCO)nc21` [N9-isopropyl-olomoucine], -0.285; in that of `CCCCC[C@H](CC(=O)NO)C(=O)N[C@H](C(=O)N1CCC[C@H]1CO)C(C)C` [Actinonin], -0.446.
Same read-out and setting: in the case of `C[S+]([O-])c1ccc(-c2nc(-c3ccc(F)cc3)c(-c3ccncc3)[nH]2)cc1` (stereo not given) it was 0.0347; in that of `COc1cc2ncc(-c3ccccc3)nc2cc1OC`, 2.78 (active).
Same read-out and setting: in the case of `CC(C(=O)Nc1cccc(/N=C/c2c(O)ccc3ccccc23)c1)c1ccccc1` (stereo not given) [Salermide] it was -0.645.
On to `O=C(O)c1cc(N(Cc2ccccc2O)Cc2cc(O)ccc2O)ccc1O` [Lavendustin A], for which the proliferation is -0.457.
On to `O=C1CCc2c(ccc3ccccc23)O1` [Splitomicin], for which the proliferation is -0.269.
With `CN(C)CCCn1cc(C2=C(c3c[nH]c4ccccc34)C(=O)NC2=O)c2ccccc21`, the proliferation is -0.932.
On the same count and under the same terms, the value for `CC(C)C(=O)SCCCCCCC(=O)Nc1nc(-c2ccccc2)cs1` was 0.205.
